# Source: the supplement of paper PMC8728848
# Shown is part of a subset that was picked to be rich in the strongest signals.
# B1: Jacalin (Artocarpus integrifolia) (protein)
# chain: MAYSSLLSLSVLALLFSISSADTRKWFLANGINQNPIGIIEAAVGVSEDLLNLNGMEAKNDEQSGISQTVIVGPWGAKVSTSSNGKAFDDGAFTGIREINLSYNKETAIGDFQVVYDLNGSPYVGQNHKSFITGFTPVKISLDFPSEYIMEVSGYTGNVSGYVVVRSLTFKTNKKTYGPYGVTSGTPFNLPIENGLIVGFKGSIGYWLDYFSMYLSL
# Key:
# Test in all cases: glycan array binding signal (z-score within array); higher = stronger binding
# Details in all cases: glycan notation: IUPAC condensed, linker removed
# Fuc(a1-2)Gal(b1-3)GalNAc = target: Fuc(a1-2)Gal(b1-3)GalNAc
# Method in brief: (§1)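 The Consortium for Functional Glycomics database supplied 3228 glycan arrays, of which those lacking an available protein sequence were dropped. The binding signal, a within-array Z-score, was averaged across arrays of the same protein sequence and across linkers. Negative scores can be read as non-binding.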
# Fuc(a1-2)Gal(b1-4)Glc6S = target: Fuc(a1-2)Gal(b1-4)Glc6S
# Method in brief: as §1
# [1] = target: Fuc(a1-2)Gal(b1-4)GlcNAc(b1-3)GalNAc
# Method in brief: as §1
# [2] = target: Fuc(a1-2)Gal(b1-4)[Fuc(a1-3)]GlcNAc(b1-2)[Fuc(a1-2)Gal(b1-4)[Fuc(a1-3)]GlcNAc(b1-4)]Man(a1-3)[Fuc(a1-2)Gal(b1-4)[Fuc(a1-3)]GlcNAc(b1-2)Man(a1-6)]Man(b1-4)GlcNAc(b1-4)GlcNAc
# Method in brief: as §1
# [3] = target: Fuc(a1-2)[Gal(a1-3)]Gal(b1-3)GlcNAc(b1-2)Man(a1-3)[Fuc(a1-2)[Gal(a1-3)]Gal(b1-3)GlcNAc(b1-2)Man(a1-6)]Man(b1-4)GlcNAc(b1-4)[Fuc(a1-6)]GlcNAc
# Method in brief: as §1
# [4] = target: Fuc(a1-2)[Gal(a1-3)]Gal(b1-3)GlcNAc(b1-6)GalNAc
# Method in brief: as §1
# [5] = target: Fuc(a1-2)[Gal(a1-3)]Gal(b1-4)GlcNAc(b1-2)Man(a1-3)[Fuc(a1-2)[Gal(a1-3)]Gal(b1-4)GlcNAc(b1-2)Man(a1-6)]Man(b1-4)GlcNAc(b1-4)[Fuc(a1-6)]GlcNAc
# Method in brief: as §1
# [6] = target: Fuc(a1-2)[Gal(a1-3)]Gal(b1-4)GlcNAc(b1-3)[Fuc(a1-2)[Gal(a1-3)]Gal(b1-4)GlcNAc(b1-6)]GalNAc
# Method in brief: as §1
# [7] = target: Fuc(a1-2)[Gal(a1-3)]Gal(b1-4)GlcNAc(b1-6)GalNAc
# Method in brief: as §1
# [8] = target: Fuc(a1-2)[GalNAc(a1-3)]Gal(b1-4)GlcNAc(b1-2)Man
# Method in brief: as §1
# [9] = target: Fuc(a1-2)[GalNAc(b1-3)]Gal
# Method in brief: as §1
# [10] = target: Fuc(a1-3)[Gal(b1-4)]Glc6S
# Method in brief: as §1
# [11] = target: Fuc(a1-3)[Gal(b1-4)]GlcNAc(b1-2)Man(a1-3)[Fuc(a1-3)[Gal(b1-4)]GlcNAc(b1-2)Man(a1-6)]Man(b1-4)GlcNAc(b1-4)GlcNAc
# Method in brief: as §1
# [12] = target: Gal(a1-3)Gal(b1-4)[Fuc(a1-3)]GlcNAc
# Method in brief: as §1
# [13] = target: Gal(b1-3)GlcNAc(b1-3)Gal(b1-4)Glc
# Method in brief: as §1
# [14] = target: Gal(b1-3)GlcNAc(b1-3)Gal(b1-4)GlcNAc(b1-2)[Gal(b1-3)GlcNAc(b1-3)Gal(b1-4)GlcNAc(b1-6)]Man(a1-6)[Gal(b1-3)GlcNAc(b1-3)Gal(b1-4)GlcNAc(b1-2)Man(a1-3)]Man(b1-4)GlcNAc(b1-4)[Fuc(a1-6)]GlcNAc
# Method in brief: as §1
# [15] = target: Gal(b1-4)GlcNAc(b1-3)Gal(b1-4)GlcNAc(b1-3)Gal(b1-4)GlcNAc(b1-3)Gal(b1-4)GlcNAc(b1-2)Man(a1-3)[Gal(b1-4)GlcNAc(b1-3)Gal(b1-4)GlcNAc(b1-3)Gal(b1-4)GlcNAc(b1-3)Gal(b1-4)GlcNAc(b1-2)Man(a1-6)]Man(b1-4)GlcNAc(b1-4)[Fuc(a1-6)]GlcNAc
# Method in brief: as §1
# [16] = target: Gal(b1-4)GlcNAc(b1-3)Gal(b1-4)GlcNAc(b1-6)[Gal(b1-3)]GalNAc
# Method in brief: as §1
# Gal3S(b1-3)GalNAc = target: Gal3S(b1-3)GalNAc
# Method in brief: as §1
# [17] = target: GalNAc(a1-3)GalNAc(b1-3)Gal(a1-4)Gal(b1-4)Glc
# Method in brief: as §1
# GalNAc(b1-3)GalNAc = target: GalNAc(b1-3)GalNAc
# Method in brief: as §1
# [18] = target: GlcNAc(a1-4)Gal(b1-3)GlcNAc
# Method in brief: as §1
# [19] = target: GlcNAc(a1-4)Gal(b1-4)GlcNAc(b1-3)Gal(b1-4)GlcNAc(b1-3)Gal(b1-4)GlcNAc
# Method in brief: as §1
# [20] = target: GlcNAc(b1-2)Gal(b1-3)GalNAc
# Method in brief: as §1
# [21] = target: GlcNAc(b1-2)Man(a1-3)[GlcNAc(b1-2)Man(a1-6)]Man(b1-4)GlcNAc(b1-4)[Fuc(a1-6)]GlcNAc
# Method in brief: as §1
# [22] = target: GlcNAc(b1-3)Gal(b1-4)GlcNAc(b1-3)Gal(b1-4)GlcNAc(b1-2)Man(a1-3)[GlcNAc(b1-3)Gal(b1-4)GlcNAc(b1-3)Gal(b1-4)GlcNAc(b1-2)Man(a1-6)]Man(b1-4)GlcNAc(b1-4)[Fuc(a1-6)]GlcNAc
# Method in brief: as §1
# [23] = target: GlcNAc(b1-3)Gal(b1-4)GlcNAc(b1-3)Gal(b1-4)GlcNAc(b1-2)[GlcNAc(b1-3)Gal(b1-4)GlcNAc(b1-3)Gal(b1-4)GlcNAc(b1-6)]Man(a1-6)[GlcNAc(b1-3)Gal(b1-4)GlcNAc(b1-3)Gal(b1-4)GlcNAc(b1-2)Man(a1-3)]Man(b1-4)GlcNAc(b1-4)[Fuc(a1-6)]GlcNAc
# Method in brief: as §1
# [24] = target: GlcNAc(b1-3)Gal(b1-4)GlcNAc(b1-3)Gal(b1-4)GlcNAc(b1-3)Gal(b1-4)GlcNAc(b1-2)Man(a1-3)[GlcNAc(b1-3)Gal(b1-4)GlcNAc(b1-3)Gal(b1-4)GlcNAc(b1-3)Gal(b1-4)GlcNAc(b1-2)Man(a1-6)]Man(b1-4)GlcNAc(b1-4)GlcNAc
# Method in brief: as §1
# [25] = target: GlcNAc(b1-3)Gal(b1-4)GlcNAc(b1-3)Gal(b1-4)GlcNAc(b1-3)Gal(b1-4)GlcNAc(b1-2)Man(a1-3)[GlcNAc(b1-3)Gal(b1-4)GlcNAc(b1-3)Gal(b1-4)GlcNAc(b1-3)Gal(b1-4)GlcNAc(b1-2)Man(a1-6)]Man(b1-4)GlcNAc(b1-4)[Fuc(a1-6)]GlcNAc
# Method in brief: as §1
# [26] = target: GlcNAc(b1-3)Gal(b1-4)GlcNAc(b1-3)Gal(b1-4)GlcNAc(b1-3)Gal(b1-4)GlcNAc(b1-2)[GlcNAc(b1-3)Gal(b1-4)GlcNAc(b1-3)Gal(b1-4)GlcNAc(b1-3)Gal(b1-4)GlcNAc(b1-6)]Man(a1-6)[GlcNAc(b1-3)Gal(b1-4)GlcNAc(b1-3)Gal(b1-4)GlcNAc(b1-3)Gal(b1-4)GlcNAc(b1-2)Man(a1-3)]Man(b1-4)GlcNAc(b1-4)[Fuc(a1-6)]GlcNAc
# Method in brief: as §1
# [27] = target: GlcNAc(b1-3)Gal(b1-4)GlcNAc(b1-3)Gal(b1-4)GlcNAc(b1-3)Gal(b1-4)GlcNAc(b1-3)Gal(b1-4)GlcNAc(b1-2)Man(a1-3)[GlcNAc(b1-3)Gal(b1-4)GlcNAc(b1-3)Gal(b1-4)GlcNAc(b1-3)Gal(b1-4)GlcNAc(b1-3)Gal(b1-4)GlcNAc(b1-2)Man(a1-6)]Man(b1-4)GlcNAc(b1-4)GlcNAc
# Method in brief: as §1
# [28] = target: GlcNAc(b1-3)Gal(b1-4)GlcNAc(b1-3)Gal(b1-4)GlcNAc(b1-3)Gal(b1-4)GlcNAc(b1-3)Gal(b1-4)GlcNAc(b1-2)Man(a1-3)[GlcNAc(b1-3)Gal(b1-4)GlcNAc(b1-3)Gal(b1-4)GlcNAc(b1-3)Gal(b1-4)GlcNAc(b1-3)Gal(b1-4)GlcNAc(b1-2)Man(a1-6)]Man(b1-4)GlcNAc(b1-4)[Fuc(a1-6)]GlcNAc
# Method in brief: as §1
# [29] = target: GlcNAc(b1-3)Gal(b1-4)GlcNAc(b1-3)Gal(b1-4)GlcNAc(b1-3)Gal(b1-4)GlcNAc(b1-3)Gal(b1-4)GlcNAc(b1-2)[GlcNAc(b1-3)Gal(b1-4)GlcNAc(b1-3)Gal(b1-4)GlcNAc(b1-3)Gal(b1-4)GlcNAc(b1-3)Gal(b1-4)GlcNAc(b1-6)]Man(a1-6)[GlcNAc(b1-3)Gal(b1-4)GlcNAc(b1-3)Gal(b1-4)GlcNAc(b1-3)Gal(b1-4)GlcNAc(b1-3)Gal(b1-4)GlcNAc(b1-2)Man(a1-3)]Man(b1-4)GlcNAc(b1-4)[Fuc(a1-6)]GlcNAc
# Method in brief: as §1
# [30] = target: GlcNAc(b1-3)Gal(b1-4)GlcNAc(b1-3)Gal(b1-4)GlcNAc(b1-3)GalNAc
# Method in brief: as §1
# [31] = target: GlcNAc(b1-3)Gal(b1-4)GlcNAc(b1-3)[GlcNAc(b1-3)Gal(b1-4)GlcNAc(b1-3)]GalNAc
# Method in brief: as §1
# [32] = target: Neu5Ac(a2-3)Gal(b1-3)GalNAc(b1-3)Gal(b1-4)GlcNAc
# Method in brief: as §1
# [33] = target: Neu5Ac(a2-3)Gal(b1-3)GalNAc(b1-4)[Neu5Ac(a2-3)]Gal(b1-4)Glc
# Method in brief: as §1
# [34] = target: Neu5Ac(a2-3)Gal(b1-3)GlcNAc(b1-2)Man
# Method in brief: as §1
# [35] = target: Neu5Ac(a2-3)Gal(b1-3)GlcNAc(b1-3)Gal(b1-4)GlcNAc
# Method in brief: as §1
# [36] = target: Neu5Ac(a2-3)Gal(b1-3)]Neu5Ac(a2-3)Gal(b1-4)]GlcNAc
# Method in brief: as §1
# [37] = target: Neu5Ac(a2-6)Gal(b1-4)GlcNAc(b1-2)Man(a1-3)[Neu5Ac(a2-3)Gal(b1-4)GlcNAc(b1-2)Man(a1-6)]Man(b1-4)GlcNAc(b1-4)GlcNAc
# Method in brief: as §1
# [38] = target: Neu5Ac(a2-6)Gal(b1-4)GlcNAc(b1-2)Man(a1-6)Man(b1-4)GlcNAc(b1-4)GlcNAc
# Method in brief: as §1
# [39] = target: Neu5Gc(a2-6)Gal(b1-4)GlcNAc
# Method in brief: as §1
binder,measurement,setting,value
B1,glycan array binding signal (z-score),Fuc(a1-2)Gal(b1-3)GalNAc,0.218
same,glycan array binding signal (z-score),Fuc(a1-2)Gal(b1-4)Glc6S,-0.249
same,glycan array binding signal (z-score),[1],0.829
same,glycan array binding signal (z-score),[2],-0.131
same,glycan array binding signal (z-score),[3],-0.249
same,glycan array binding signal (z-score),[4],-0.265
same,glycan array binding signal (z-score),[5],-0.211
same,glycan array binding signal (z-score),[6],-0.332
same,glycan array binding signal (z-score),[7],-0.217
same,glycan array binding signal (z-score),[8],-0.29
same,glycan array binding signal (z-score),[9],0.341
same,glycan array binding signal (z-score),[10],-0.23
same,glycan array binding signal (z-score),[11],-0.259
same,glycan array binding signal (z-score),[12],-0.268
same,glycan array binding signal (z-score),[13],-0.279
same,glycan array binding signal (z-score),[14],-0.084
same,glycan array binding signal (z-score),[15],0.12
same,glycan array binding signal (z-score),[16],0.001
same,glycan array binding signal (z-score),Gal3S(b1-3)GalNAc,1.89
same,glycan array binding signal (z-score),[17],-0.256
same,glycan array binding signal (z-score),GalNAc(b1-3)GalNAc,3.34
same,glycan array binding signal (z-score),[18],0.435
same,glycan array binding signal (z-score),[19],2.63
same,glycan array binding signal (z-score),[20],2.21
same,glycan array binding signal (z-score),[21],0.257
same,glycan array binding signal (z-score),[22],2.52
same,glycan array binding signal (z-score),[23],2.41
same,glycan array binding signal (z-score),[24],3.65
same,glycan array binding signal (z-score),[25],3.32
same,glycan array binding signal (z-score),[26],4.09
same,glycan array binding signal (z-score),[27],4.05
same,glycan array binding signal (z-score),[28],4.23
same,glycan array binding signal (z-score),[29],5.64
same,glycan array binding signal (z-score),[30],1.03
same,glycan array binding signal (z-score),[31],0.857
same,glycan array binding signal (z-score),[32],-0.336
same,glycan array binding signal (z-score),[33],-0.262
same,glycan array binding signal (z-score),[34],-0.194
same,glycan array binding signal (z-score),[35],-0.274
same,glycan array binding signal (z-score),[36],-0.263
same,glycan array binding signal (z-score),[37],-0.241
same,glycan array binding signal (z-score),[38],-0.259
same,glycan array binding signal (z-score),[39],-0.247
